Screens from PubChem BioAssay.
Pf growth 96h: inhibits malaria parasite growth, 96 h. actives 6.9% (n = 320,000). P. falciparum luciferase reporter growth, 96 h. Potency, µM (titrated, usually from 28.7 µM), for inactives: at the top dose activity change, negative = inhibition, actives largely listed as inhibitors
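Cell-based qHTS: luciferase-tagged P. falciparum in erythrocytes (2% hematocrit, 0.05% parasitemia final) incubated with compounds for 96 hours, 37 C, 5% CO2; luciferase detection reagent then added and luminescence measured.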
Pf growth 48h: inhibits P. falciparum growth in the first generation, 48 h; P. falciparum luciferase growth in erythrocytes, 48 h; Potency, µM (top dose mostly 28.7 µM), for inactives: top-dose activity change, negative = inhibition, hits mostly inhibitors; actives 5.9% (n = 310,000)
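Compounds are pin-transferred into medium, infected erythrocytes (2% hematocrit, 0.1% parasitemia final) are added, and plates sit one parasite generation at 37 C in 5% CO2. Detection reagent is then added and luminescence measured.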
VACV mCherry inh: inhibitors of vaccinia virus infection (mCherry reporter signal); actives 0.63% (n = 310,000); Potency, µM (titrated, usually from 36.5 µM), for the others: at the top dose activity change, negative = inhibition, actives largely listed as inhibitors; Vaccinia virus mCherry reporter infection, fluorescence; AID 720579; calls by dose curve; tested in A549 cells; note: nearly all actives have a fitted effect of over 35% in size
Vaccinia Venus: inhibitors of vaccinia virus (Venus reporter). Vaccinia virus Venus reporter expression, fluorescence. Potency, µM (top dose mostly 36.5 µM), for the others: at the top dose activity change, negative = inhibition, usual class: inhibitors. actives 0.46% (n = 330,000). AID 720580; calls by dose curve; tested in A549 cells; note: nearly all actives have a fitted effect of over 30% in size
AMA1 RON2 block: inhibitors of Plasmodium falciparum AMA1-RON2 interaction | actives 0.2% (n = 360,000) | AID 720542 | Potency, µM (doses to about 58.2 µM), for the others: at the top dose activity change, negative = inhibition, usual class: inhibitors | AlphaScreen AMA1-biotinylated RON2 peptide binding;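 note: 0% = vehicle wells and -100% = peptide control; nearly all actives have a fitted effect of over 45% in size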
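AMA1 (3D7) with his tag at 25 nM final met compounds first, then biotinylated RON2 peptide at 25 nM; detection used donor plus acceptor beads, 10 µg/mL apiece, read by AlphaScreen after 30 min at room temperature.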
The depositor's hits bear a star; i = inactive; ? = inconclusive; / = no result given; [ ] = remark or other dose. Compounds with a hit are over-represented: about 8.7% of the library has one in this group of screens. Unless noted, calls come from the whole dose curve; as a rule, active = well fitted curve in the direction sought with a large enough effect; inconclusive = small, poorly fitted or top-dose-only effect, or another doubt; inactive = no such curve, though single readings can be large; an effect the other way counts as inactive or inconclusive. Unless noted, % is set by controls: 0 for no effect and ±100 for the full control effect; potency is the fitted concentration of half-maximal effect.

SMILES	Pf growth 96h	Pf growth 48h	VACV mCherry inh	Vaccinia Venus	AMA1 RON2 block
CCOc1ccc(C(=O)c2cn(CC(=O)Nc3cc(OC)cc(OC)c3)c3ccc(F)cc3c2=O)cc1	/	/	-21%	-18%	/
CC1Cc2ccccc2N1Cc1nc2cc(Cl)ccc2c(=O)[nH]1 (stereo unspecified)	?	/	/	-26%	21%
CC(C)CC1Nc2ncnc(N3CCN(c4ccccc4)CC3)c2N(Cc2ccc(Cl)cc2)C1=O (stereo unspecified)	9.3µM*	9.3µM*	?	-22%	-2%
Cc1ccc(Cl)cc1NC(=O)Nc1nnc(N2CCCC(C)C2)s1 (stereo unspecified)	/	/	-23%	-19%	/
Cc1cc2oc(C(=O)Nc3ccc(S(N)(=O)=O)cc3)cc(=O)c2cc1C	/	/	0%	8%	/
CCOC(=O)N1CCN(C(=O)c2cc(S(=O)(=O)N3CCc4ccccc43)ccc2OC)CC1	?	?	i	-11%	3%
CCOC(=O)C(C)/C(C)=N\Nc1ccc([N+](=O)[O-])cc1[N+](=O)[O-] (stereo unspecified)	-8%	22%	-12%	-3%	?
Cc1ccc(C(c2nnnn2Cc2ccccc2)N2CC=C(c3ccc(F)cc3)CC2)cc1 (stereo unspecified)	35%	?	-12%	-7%	-3%
COC(=O)C1=C(c2ccc(F)cc2OCc2ccccc2)C[C@@H]2CC[C@H]1N2C(=O)NCc1ccc(OC)cc1	?	13µM*	-13%	?	-4%
Cc1cc(C)cc(OCc2nc(-c3cccnc3)no2)c1	-9%	-2%	-10%	-5%	14%
CCOC(=O)[C@@H]1[C@H]2COc3ccc(Br)cc3[C@H]2N2C(=O)N(c3ccc(F)cc3)C(=O)[C@@]12C	?	5.9µM*	-28%	-8%	3%
O=C(O)c1ccc2c(c1)C(=O)N([C@H](Cc1ccc(O)c(O)c1)C(=O)O)C2=O	-5%	-1%	/	/	/
Cc1cccc(NC(=O)c2ccc(C3SCC(=O)N3CCc3ccccc3)cc2)c1C (stereo unspecified)	8.3µM*	/	/	/	-11%
COc1ccc(-c2nc(S(=O)(=O)c3ccccc3)c(N3CCCC3)o2)cc1	/	/	-12%	-9%	-8%
Cc1ccc(C(=O)N2CCCC(C(=O)c3ccc(Oc4ccccc4)cc3)C2)cn1 (stereo unspecified)	8.3µM*	-15%	-11%	-9%	-18%
CCCCNCC(=O)Nc1ccc(NC(=O)CNCCCC)cc1	12µM*	?	i	-12%	85%
O=C(Nc1ccccc1C(F)(F)F)C1CCN(S(=O)(=O)Cc2ccccc2)CC1	/	/	3%	-1%	/
CC(=O)c1c(O)cc(C)n(Nc2nc(C)cc(C)n2)c1=O	?	12µM*	/	/	17%
Cc1cc(C)c2c(c1)c(C)cc1nnc(SCC(=O)c3ccc(F)cc3)n12	/	/	-23%	-13%	/
COc1cc(NC(=O)CC(C)S(=O)(=O)c2cc3c4c(c2)CCN4C(=O)CC3)cc(OC)c1 (stereo unspecified)	/	/	-8%	3%	/
CN(C)CCN(C(=O)c1ccc(N2C(=O)CCC2=O)cc1)c1nc2cc3c(cc2s1)OCO3	16%	10%	-19%	0%	-7%
CC(C)c1ccc(NS(=O)(=O)c2ccc(Cl)nc2)cc1	19%	-8%	4µM*	7.9µM*	-1%
Cn1cc(CN2CCC(O)CC2)c(-c2ccc(Oc3ccccc3)cc2)n1	9.3µM*	-4%	i	-12%	-3%
COc1ccc(CNS(=O)(=O)c2ccc(F)c(C(=O)Nc3ccccc3OC)c2)cc1	2.3µM*	-6%	/	/	0%
COc1cc(C2c3c(c(C)c(C)oc3=O)Oc3c(C)c(C)oc(=O)c32)ccc1OS(=O)(=O)c1ccc(C)cc1	4.7µM*	5.9µM*	-19%	-22%	35%
SMILES	Pf growth 96h	Pf growth 48h	VACV mCherry inh	Vaccinia Venus	AMA1 RON2 block
CSc1ccc(CCNC(=O)c2ccc(-c3nc(COc4ccc(C)cc4)c(C)o3)cc2)cc1	/	/	0%	-11%	/
Cc1ccc2cc3cc(C(=O)NCCCN4CCc5ccccc5C4)oc3nc2c1	/	8.3µM*	?	?	-2%
CCCCC/C=C\C[C@H](O)/C=C/c1cccc(C[C@H](O)CCCCO)n1	?	13µM*	-21%	-15%	35%
O=C(c1ccc(Br)o1)N1CCN(Cc2ccc3c(c2)OCO3)CC1	?	0%	/	/	33%
Cc1nn(-c2ccccc2)c(N)c1C1(O)C(=O)Nc2ccc([N+](=O)[O-])cc21 (stereo unspecified)	-14%	3%	/	/	-6%
CC1(C)CC(=O)C(Sc2nnc(-c3ccc(O)cc3)n2CC2CCCO2)C(=O)C1 (stereo unspecified)	1µM*	/	i	-10%	5%
O=C(CCCN1C(=O)/C(=C/c2ccccc2Cl)SC1=S)NCCCN1CCOCC1	?	12µM*	175%	292%	-5%
Cc1ccccc1OCCSc1nc2ccc(NC(=O)c3cccs3)cc2s1	/	/	-16%	-23%	/
COc1cccc(-c2nn(C)c3sc(C(=O)N4CCN(c5cccc(C(F)(F)F)c5)CC4)cc23)c1	/	/	10%	1%	/
COc1ccccc1-c1nc2cc3ccccc3cc2nc1-c1ccccc1OC	12µM*	?	-6%	-13%	-10%
CCOc1ccc(NC(=O)c2sc3nc(N4CCOCC4)c4c(c3c2N)CCCC4)cc1	13µM*	?	/	/	11%
COc1cc(Cl)c(NC(=O)c2cc(S(=O)(=O)N3CCCCC3)c[nH]2)c(OC)c1	/	/	?	-21%	/
COC(=O)C12OCC34C(CC5C(C)=C(O)C(=O)CC5(C)C3C(O)C1O)OC(=O)C(OC(=O)/C=C(\C)C(C)C)C24 (stereo unspecified)	/	/	?	1.3µM*	-16%
N#Cc1ccccc1Cn1c(=O)n(CCC(=O)NCc2ccco2)c(=O)c2ccccc21	?	-23%	-13%	-9%	-9%
COC(=O)[C@@]12CCCCN1[C@H](c1ccc(-c3ccc(C(C)=O)cc3)c(OC)c1)[C@@H]1C(=O)N(C)C(=O)[C@@H]12	?	8.3µM*	-5%	-23%	-6%
Cc1ccccc1C(=O)OCCN1CCOCC1	8.3µM*	9%	i	-6%	4%
O=C(CC1C(=O)NCCN1Cc1ccc(-c2ccccc2)cc1)NCc1ccccc1 (stereo unspecified)	6.6µM*	-6%	-11%	-15%	8%
CC1CCC2C(=O)N(c3ccc(NC4CCN(Cc5ccccc5)CC4)c([N+](=O)[O-])c3)C(=O)C2C1 (stereo unspecified)	18%	12µM*	/	/	-7%
CC(C)Cc1ccc(CN2CCCC(NC(=O)c3ccnn3C)C2)cc1 (stereo unspecified)	-17%	?	-4%	-22%	5%
COc1ccc(-n2c(-c3ccc(Cl)cc3)c[n+]3c2CCCCC3)cc1	0.47µM*	1µM*	/	/	10%
CCOc1cccc(CN2CCCC(N3CCN(c4cccc(Cl)c4)CC3)C2)c1O (stereo unspecified)	3.7µM*	?	-17%	-9%	-1%
Cc1ccc(CNc2nc(-c3ccco3)nn2S(C)(=O)=O)cc1	/	/	-7%[7.34 µM]	-1%[7.34 µM]	/
COc1ccccc1CCC(=O)N1CCOc2c(cc(-c3cnc4ccccc4c3)cc2OC)C1	/	/	-12%	-7%	/
CN1CCN(c2ccc(NC(=O)c3ccc(-c4ccc(Cl)cc4)o3)cc2)CC1	?	2.9µM*	?	11µM*	?
